Compound activity: PubChem BioAssay, The Scripps Research Institute Molecular Screening Center
FXN GAA850 act – activators of GAA850 frataxin (FXN) promoter; HEK293 lucGAA850 FXN promoter luciferase reporter, 24 h; percent of 10 µM SAHA response; activation, % at 6 µM; hit rate 0.56% among 360,000; AID 540364;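 active = activation above the average of all compounds screened plus 3 SD, cutoff fixed separately per campaign, cut at about 7.5% in these data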;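 also: 0% = DMSO wells and 100% = 10 µM SAHA wells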
ssDAF12 agonist – S. stercoralis DAF-12 activation, primary screen; activation, % at 6.8 µM; hit rate 1% among 370,000; HEK293 ssDAF-12/GRIP1 lit1-tk-luc reporter, luminescence; % of 3 µM dafachronic acid response; AID 652126;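 active = activation above the mean over all tested compounds plus 3 SD, cut at about 0.9% in these data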;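 also: 0% = DMSO-only wells and 100% = 3 µM delta7-dafachronic acid wells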
DAX1 inh-1 – blocks DAX1 repression of SF-1 activated StAR promoter; HEK293T StAR-luciferase reporter, SF-1/DAX-1 repression relief; inhibition, % at 6.8 µM; hit rate 1.1% among 370,000;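 active = inhibition above the mean over all tested compounds plus 3 SD, cut at about 3.6% in these data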;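 also: 0% = DAX-1 cells with DMSO and 100% = cells lacking DAX-1 with DMSO; higher inhibition means more luminescence from relief of DAX-1 repression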
hcDAF12 agonist – activates DAF-12 receptor from parasite H. contortus; HEK293 hcDAF-12 lit1-tk-luc reporter, luminescence; 0% DMSO, 100% Δ7-dafachronic acid; activation, % at 6.8 µM; hit rate 1.4% among 370,000; AID 652067;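 active = activation above the mean of all tested compounds plus 3 SD, cut at about 5.5% in these data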;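 also: 100% = response to 3 µM Δ7-dafachronic acid high control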
hgDAF-12 ag – activates the H. glycines DAF-12 receptor ligand-binding domain; activation, % at 6.8 µM; hit rate 1.8% among 370,000; HEK293 GAL4-hgDAF12 UAS-luciferase reporter, agonist luminescence; normalized to butyrate control;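 active = activation above a cutoff set at the mean of all screened compounds plus 3 SD, cut at about 10% in these data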;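 also: 0% = DMSO wells and 100% = sodium butyrate wells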
DAX1 inh-2 – inhibits human nuclear receptor DAX1 | P51843 | HEK293 Gal4-DAX1 luciferase reporter, luminescence | inhibition, % at 6.75 µM | hit rate 0.99% among 340,000 | AID 504766;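 active = inhibition above the mean over all tested compounds plus 3 SD, cut at about 4.2% in these data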;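 also: 0% = DAX1-transfected cells with DMSO and 100% = empty-vector control cells with DMSO; inhibition shows as a rise in luminescence from relieved DAX1 repression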
Target sequence (P51843 207-470 limits assumed): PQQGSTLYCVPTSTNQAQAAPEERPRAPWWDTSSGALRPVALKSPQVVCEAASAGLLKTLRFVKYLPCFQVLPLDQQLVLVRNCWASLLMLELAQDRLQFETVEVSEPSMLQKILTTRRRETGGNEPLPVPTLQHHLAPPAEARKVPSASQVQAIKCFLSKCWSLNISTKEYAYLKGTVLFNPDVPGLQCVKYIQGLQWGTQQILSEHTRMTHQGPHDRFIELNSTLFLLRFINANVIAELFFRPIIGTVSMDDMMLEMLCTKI
GAA30 counter – counter-screen for GAA850 frataxin promoter activators: GAA30 promoter activation; HEK293 lucGAA30 FXN promoter luciferase, 24 h; DMSO = 0%, 5 µM ipriflavone = 100%; hit rate 66% among 1,900; AID 588350; shares compounds with FXN GAA850 act; activation, % at 6 µM;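 active = mean activation above the mean of solvent-only control wells plus 3 SD, cut at about 22% in these data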;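 also: counterscreen of GAA850 promoter hits where activity marks nonselective or luminescence artifacts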
FXN GAA850 conf – GAA850 FXN promoter activation confirmation; hit rate 86% among 1,900; activation, % at 6 µM; AID 588351; HEK293 lucGAA850 FXN promoter luciferase reporter, 24 h; 100% = activation by SAHA; shares compounds with FXN GAA850 act;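 active = mean activation above a set limit taken from the primary screen, cut at about 8% in these data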;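 also: 0% = DMSO wells and 100% = 10 µM SAHA wells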
Active calls of the source: *; . = no result shown. Shown are actives, neighbours in structure and some others; about 4.5% of the full set was active somewhere.

SMILES	FXN GAA850 act	ssDAF12 agonist	DAX1 inh-1	hcDAF12 agonist	hgDAF-12 ag	DAX1 inh-2	GAA30 counter	FXN GAA850 conf
O=[N+]([O-])c1cc(S(=O)(=O)C(F)(F)F)ccc1Sc1nc2ccccc2s1	12.9*	-0.1	0.0	1.2	1.4	-0.3	-7.0	38.0*
CCOc1ccc(NC(=O)c2cc(S(=O)(=O)N3CCCCC3)c[nH]2)cc1	12.5*	-1.7	-2.0	0.2	-2.4	-0.6	3.6	2.6
CCC[C@@H](/C=C/C(=O)OC(C)(C)C)Sc1ccc(C(C)(C)C)cc1	.	-0.5	0.1	-1.6	-3.2	.	.	.
COC(=O)[C@]1(C)N[C@H](CN(C)C(=O)Nc2ccc(OC)cc2)[C@@H]2C(=O)N(Cc3ccccc3)C(=O)[C@@H]21	8.3*	0.1	-0.9	-0.1	3.7	-0.8	18.5	17.3*
COc1ccc2cc3c(N)nn(C(=O)c4ccccc4Cl)c3nc2c1	-10.8	-2.8	-1.7	-4.6	4.7	0.2	.	.
COc1cc2c(cc1N)-c1ccc(N)cc1C2=O	9.4*	-0.8	2.4	0.6	7.8	1.2	117.7*	38.0*
FC(F)(F)c1ccccc1Cc1c(-c2cccc(Cl)c2)nc2ccc(Br)cn12	.	-0.4	1.7	0.9	3.1	.	.	.
Cc1cccnc1Nc1nc(-c2ccc(O)cc2O)cs1	2.0	-0.5	0.3	0.9	1.0	0.3	.	.
Cc1nn(-c2ccccc2)c2sc(C(=O)NCCc3ccccc3)cc12	.	-2.0	-1.0	-0.1	5.1	.	.	.
CC(NC(=O)COC(=O)[C@@H]1CCCN1S(=O)(=O)c1ccccc1F)C12CC3CC(CC(C3)C1)C2 (stereo partly specified)	8.8*	-1.4	0.9	-2.4	-3.2	-1.0	27.8*	14.7*
Cc1ccc(NC(=O)C(=O)NCc2ccccn2)cc1	8.3*	-0.9	0.7	1.4	7.8	2.1	90.1*	38.0*
CCCCC1(Cc2cccc([N+](=O)[O-])c2)C(=O)N(c2ccccc2)N(c2ccccc2)C1=O	8.2*	-1.6	-1.7	-2.8	-2.5	-1.1	-0.8	7.2
CN(C)S(=O)(=O)c1ccc(C(=O)N2CCN(C(=O)C3CCCO3)CC2)cc1 (stereo unspecified)	0.4	-1.3	0.8	-1.9	2.5	-0.2	.	.
O=C(Cn1nnc(-c2ccncc2)n1)Nc1ccc(Cl)cc1	.	-0.8	-0.7	-3.1	1.1	.	.	.
COC(=O)[C@]12C[C@H](CC(=O)N3CCOCC3)C(=O)N(Cc3cccc4ccccc34)C1=C[C@H](C1CCCC1)O[C@@H]2C	.	-0.5	-1.2	-3.3	-0.9	.	.	.
O=C(NC1=NCCS1)c1cccc(F)c1	2.2	0.0	0.2	1.0	3.5	.	.	.
COc1cccc(-c2cnc3c(NC=O)cc(-c4ccc(OC)cc4OC)cn23)c1	-1.3	-1.3	-0.1	-1.9	-8.5	.	.	.
COCC1CCN(C(=O)c2cc(COc3ccccc3SC)on2)C1 (stereo unspecified)	2.8	-0.9	-0.9	-1.3	0.5	0.5	.	.
COC(=O)c1ccc(CSc2nc3ccccc3c(=O)n2-c2ccccc2)o1	15.6*	-1.7	-1.2	-1.9	-1.8	0.9	20.5	12.4*
CCOC(=O)[C@@H](C)N(Cc1ccc(OC)cc1)S(=O)(=O)N(Cc1ccccc1)[C@H](C(=O)OC)C(C)C	10.7*	-1.6	0.4	-2.1	1.3	-0.5	13.2	21.3*
C=C[C@@]1(C)CC(=O)[C@]2(O)[C@@]3(C)[C@@H](O)CCC(C)(C)[C@@H]3[C@H](OC(C)=O)[C@H](O)[C@@]2(C)O1	12.3*	-1.9	2.8	-5.8	-5.8	4.0	7.4	13.7*
COC(=O)[C@@]1(C)[C@H]2C(=O)N(Cc3ccccc3)C(=O)[C@H]2[C@H]2CN=C(SCc3ccc(Cl)cc3)N21	14.8*	0.1	-0.8	-0.7	-1.5	-0.6	29.9*	10.8*
CC(=O)N/C(=C\c1ccccc1)C(=O)OCC(=O)NC(C)C12CC3CC(CC(C3)C1)C2 (stereo unspecified)	12.8*	-1.2	1.1	-3.2	1.9	-0.9	29.7*	12.9*
